From PubChem BioAssay (Tox21)
Inconclusive results are not listed. The source made the active and inactive calls. Unless noted, the call rests on the fitted dose curve; in most records, active means well fitted curve in the direction sought with a large enough effect in the repeat runs; inconclusive means weak or mixed curves; inactive means no such curve, though single readings can be large; an effect the other way counts as inactive or inconclusive.

How the values were obtained:
[1] = qHTS assay to identify small molecule antagonists of the thyroid receptor (TR) signaling pathway - cell viability counter screen (AID 743064); further: nearly all actives have a fitted effect of over 50% in size
Method in brief: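 GH3.TRE-Luc rat pituitary cells dosed after 4 hr plating, co-stimulated with T3 at 1 nM final, incubated 23.5 h at 37 C. Viability measured in the same wells by CellTiter-Fluor fluorescence after 30 min further at 37 C.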

[2] = qHTS assay to identify small molecule antagonists of the thyroid receptor (TR) signaling pathway (AID 743065); further: series mostly up to about 70 µM; nearly all actives have a fitted effect of over 55% in size
Method in brief: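 GH3.TRE-Luc rat pituitary cells (two TREs driving luciferase) were dosed with compound, then stimulated with 1 nM T3 (final) for 23.5 h at 37 C. ONE-Glo luminescence was the read-out, with CellTiter-Fluor fluorescence as the cytotoxicity counter-screen.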

[3] = test system: thyroid hormone receptor (rat, GH3 cells); assay: qHTS assay to identify small molecule agonists of the thyroid receptor (TR) signaling pathway (AID 743066; calls by dose curve)
[4] = target: Estrogen receptor (Homo sapiens) (UniProt P03372); assay: qHTS assay to identify small molecule antagonists of the estrogen receptor alpha (ER-alpha) signaling pathway (AID 743069; active means well fitted curve in the direction sought with a large enough effect in the signal ratio in the repeat runs, not every such curve was filed as active; the % refers to the signal ratio)
Method in brief: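 HEK293 ER-alpha-UAS-bla GripTite cells, held overnight in 2% charcoal-stripped FBS, 5,000 cells/well, preincubated 4 h, then compound plus 17beta-estradiol for 18 h at 37C. Beta-lactamase read by LiveBLAzer B/G FRET substrate, 2 h at room temperature.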

[5] = qHTS assay to identify small molecule antagonists of the estrogen receptor alpha (ER-alpha) signaling pathway - cell viability counter screen (AID 743074; calls by dose curve;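 further: HEK293 cells carrying ER-alpha-UAS-bla reporter stimulated with 17beta-estradiol; nearly all actives have a fitted effect of over 45% in size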)
[6] = target: Estrogen receptor (Homo sapiens) (UniProt P03372); assay: qHTS assay to identify small molecule agonists of the estrogen receptor alpha (ER-alpha) signaling pathway (AID 743075; calls by dose curve)
[7] = target: Estrogen receptor (Homo sapiens) (UniProt P03372); assay: qHTS assay to identify small molecule agonists of the estrogen receptor alpha (ER-alpha) signaling pathway using the BG1 cell line (AID 743079); further: nearly all actives have a fitted effect of over 20% in size; further: potency means the concentration at half of the fitted maximal effect
[8] = qHTS assay to identify small molecule antagonists of the estrogen receptor alpha (ER-alpha) signaling pathway using the BG1 cell line (AID 743080; calls by dose curve;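 further: BG1 cells stimulated with 17beta-estradiol alongside compound; series mostly up to about 70 µM; nearly all actives have a fitted effect of over 25% in size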)
Method in brief: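 BG1Luc4E2, endogenous ER-alpha, 4xERE-luc; 5 d charcoal-stripped FBS, phenol red free; 24 h plating; cpd + 17beta-estradiol 21.5 h, 37 C/5% CO2; CellTiter-Fluor viability 30 min, then ONE-Glo luciferase 30 min RT.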

[9] = qHTS assay to identify small molecule antagonists of the estrogen receptor alpha (ER-alpha) signaling pathway using the BG1 cell line - cell viability counter screen (AID 743081);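 further: compound given together with 17beta-estradiol as the ER stimulus; series mostly up to about 70 µM; nearly all actives have a fitted effect of over 45% in size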
[10] = target: Aromatase (Homo sapiens) (UniProt P11511); assay: qHTS assay to identify aromatase inhibitors (AID 743083); further: series mostly up to about 70 µM; nearly all actives have a fitted effect of over 55% in size
[11] = qHTS assay to identify aromatase inhibitors - cell viability counter screen (AID 743084);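 further: cells stimulated with testosterone during compound exposure; nearly all actives have a fitted effect of over 55% in size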
[12] = target: Aryl hydrocarbon receptor (Homo sapiens) (UniProt P35869); assay: qHTS assay to identify small molecule that activate the aryl hydrocarbon receptor (AhR) signaling pathway (AID 743085);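 further: HG2L7.5c1 human HepG2 liver cells with stably integrated DRE-driven firefly reporter; series mostly up to about 70 µM; nearly all actives have a fitted effect of over 15% in size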
Method in brief: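 HepG2 cells stably carrying a 20-DRE firefly luciferase reporter (HG2L7.5c1) treated with compound for 24 hr at 37C. Luciferase read by ONE-Glo luminescence, with CellTiter-Fluor viability read first.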

[13] = qHTS assay to identify small molecule that activate the aryl hydrocarbon receptor (AhR) signaling pathway - cell viability counter screen (AID 743086);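 further: HepG2 liver cells carrying the AhR DRE luciferase reporter; series mostly up to about 70 µM; nearly all actives have a fitted effect of over 45% in size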
Method in brief: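 HepG2-AhR-luc (HG2L7.5c1) cells, 4000/well, treated 24 h at 37 C with compound; viability measured as CellTiter-Fluor fluorescence after 30 min in the same wells as the luciferase read.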

[14] = target: Peroxisome proliferator-activated receptor gamma (Homo sapiens) (UniProt P37231); assay: qHTS assay to identify small molecule agonists of the peroxisome proliferator-activated receptor gamma (PPARg) signaling pathway (AID 743094; active means well fitted activation curve with a large enough effect in the signal ratio in the repeat runs, not every such curve was filed as active; the % refers to the signal ratio)
Method in brief: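 GeneBLAzer PPARg UAS-bla HEK293H cells were plated, rested 5 h, then exposed to compounds for 17 h at 37C. Beta-lactamase activity was read by LiveBLAzer B/G FRET substrate fluorescence after 1 h at room temperature.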

[15] = target: Peroxisome proliferator-activated receptor gamma (Homo sapiens) (UniProt P37231); assay: qHTS assay to identify small molecule antagonists of the peroxisome proliferator-activated receptor gamma (PPARg) signaling pathway (AID 743191; calls by dose curve; further: series mostly up to about 63 µM; nearly all actives have a fitted effect of over 30% in size)
Method in brief: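 GeneBLAzer PPARg UAS-bla HEK293H cells, 5 h post-plating, exposed to compounds 17 h at 37C. LiveBLAzer B/G FRET substrate added for 1 h at room temperature; beta-lactamase reporter read by fluorescence intensity.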

[16] = qHTS assay to identify small molecule antagonists of the peroxisome proliferator-activated receptor gamma (PPARg) signaling pathway - cell viability counter screen (AID 743194); further: nearly all actives have a fitted effect of over 55% in size
Method in brief: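 Cytotoxicity counter screen in PPARg-bla HEK293H cells, same wells as reporter assay. Compounds plus 50 nM rosiglitazone (final) for 17 h at 37 C, then viability read by CellTiter-Glo luminescence.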

[17] = qHTS assay for small molecule agonists of the antioxidant response element (ARE) signaling pathway - cell viability counter screen (AID 743203; calls by dose curve; further: nearly all actives have a fitted effect of over 55% in size)
Method in brief: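 ARE-bla HepG2 cells were plated, rested 5 h at 37C/5% CO2, then exposed to compounds in DMSO for 16 h. Viability was read as CellTiter-Glo luminescence after 30 min at room temperature, in the same wells as the ARE screen.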

[18] = qHTS assay for small molecule activators of the heat shock response signaling pathway - cell viability counter screen (AID 743209); further: nearly all actives have a fitted effect of over 50% in size
Method in brief: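 HSE-bla HeLa cells plated overnight, then exposed to Tox21 compounds (23 nL in DMSO) for 5 h at 37 C. After the bla reporter read, CellTiter-Glo was added in the same wells and luminescence read after 30 min at room temperature.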

[19] = qHTS assay for small molecule agonists of the antioxidant response element (ARE) signaling pathway (AID 743202; active means well fitted activation curve with a large enough effect in the signal ratio in the repeat runs, not every such curve was filed as active; the % refers to the signal ratio)
Method in brief: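 ARE-bla HepG2 cells (beta-lactamase reporter under the antioxidant response element), plated 5 hours, then exposed to compounds 16 hours at 37 C. LiveBLAzer B/G FRET substrate added for 2 hours at room temperature; fluorescence intensity read.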

[20] = qHTS assay for small molecule activators of the heat shock response signaling pathway (AID 743210; active means well fitted activation curve with a large enough effect in the signal ratio in the repeat runs, with a control signal flat, not every such curve was filed as active; the % refers to the signal ratio; further: series mostly up to about 63 µM)
Method in brief: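 HSE-bla HeLa cells (beta-lactamase reporter under heat shock response elements), plated overnight, then exposed to compounds 5 h at 37 C; LiveBLAzer B/G FRET substrate added, 2.5 h at room temperature, fluorescence intensity read.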
On the % scale 0 is the no-effect control and ±100 the full control effect.

Sequence of Aromatase (Homo sapiens) (P11511 whole entry, looked up): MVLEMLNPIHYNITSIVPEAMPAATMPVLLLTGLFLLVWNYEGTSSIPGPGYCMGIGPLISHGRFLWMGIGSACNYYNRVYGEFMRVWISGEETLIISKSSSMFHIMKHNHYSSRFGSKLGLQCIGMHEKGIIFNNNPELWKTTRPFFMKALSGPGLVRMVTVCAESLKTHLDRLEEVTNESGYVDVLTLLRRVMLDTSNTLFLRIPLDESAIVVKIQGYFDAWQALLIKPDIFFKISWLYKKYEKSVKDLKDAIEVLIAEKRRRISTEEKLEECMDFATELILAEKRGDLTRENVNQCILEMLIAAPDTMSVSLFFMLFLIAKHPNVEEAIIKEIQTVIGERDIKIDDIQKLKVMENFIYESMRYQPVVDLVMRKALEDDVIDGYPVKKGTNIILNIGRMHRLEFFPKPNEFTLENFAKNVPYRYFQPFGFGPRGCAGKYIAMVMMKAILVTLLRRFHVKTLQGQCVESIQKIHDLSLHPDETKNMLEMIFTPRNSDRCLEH
Sequence of Peroxisome proliferator-activated receptor gamma (Homo sapiens) (P37231 whole entry, looked up): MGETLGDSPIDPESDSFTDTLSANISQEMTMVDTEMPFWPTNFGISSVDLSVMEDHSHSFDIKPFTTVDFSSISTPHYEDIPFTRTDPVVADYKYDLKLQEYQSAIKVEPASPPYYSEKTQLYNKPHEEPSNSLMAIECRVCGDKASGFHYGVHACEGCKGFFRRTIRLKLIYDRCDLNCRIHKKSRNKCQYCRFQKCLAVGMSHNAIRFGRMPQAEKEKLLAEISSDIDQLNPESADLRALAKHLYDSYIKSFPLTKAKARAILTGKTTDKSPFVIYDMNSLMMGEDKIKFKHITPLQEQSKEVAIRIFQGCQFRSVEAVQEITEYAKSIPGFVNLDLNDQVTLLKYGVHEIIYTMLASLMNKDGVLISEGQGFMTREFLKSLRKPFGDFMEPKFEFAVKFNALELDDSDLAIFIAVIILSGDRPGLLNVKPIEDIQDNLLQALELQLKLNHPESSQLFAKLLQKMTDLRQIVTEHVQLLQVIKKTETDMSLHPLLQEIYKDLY
Sequence of Aryl hydrocarbon receptor (Homo sapiens) (P35869 whole entry, looked up): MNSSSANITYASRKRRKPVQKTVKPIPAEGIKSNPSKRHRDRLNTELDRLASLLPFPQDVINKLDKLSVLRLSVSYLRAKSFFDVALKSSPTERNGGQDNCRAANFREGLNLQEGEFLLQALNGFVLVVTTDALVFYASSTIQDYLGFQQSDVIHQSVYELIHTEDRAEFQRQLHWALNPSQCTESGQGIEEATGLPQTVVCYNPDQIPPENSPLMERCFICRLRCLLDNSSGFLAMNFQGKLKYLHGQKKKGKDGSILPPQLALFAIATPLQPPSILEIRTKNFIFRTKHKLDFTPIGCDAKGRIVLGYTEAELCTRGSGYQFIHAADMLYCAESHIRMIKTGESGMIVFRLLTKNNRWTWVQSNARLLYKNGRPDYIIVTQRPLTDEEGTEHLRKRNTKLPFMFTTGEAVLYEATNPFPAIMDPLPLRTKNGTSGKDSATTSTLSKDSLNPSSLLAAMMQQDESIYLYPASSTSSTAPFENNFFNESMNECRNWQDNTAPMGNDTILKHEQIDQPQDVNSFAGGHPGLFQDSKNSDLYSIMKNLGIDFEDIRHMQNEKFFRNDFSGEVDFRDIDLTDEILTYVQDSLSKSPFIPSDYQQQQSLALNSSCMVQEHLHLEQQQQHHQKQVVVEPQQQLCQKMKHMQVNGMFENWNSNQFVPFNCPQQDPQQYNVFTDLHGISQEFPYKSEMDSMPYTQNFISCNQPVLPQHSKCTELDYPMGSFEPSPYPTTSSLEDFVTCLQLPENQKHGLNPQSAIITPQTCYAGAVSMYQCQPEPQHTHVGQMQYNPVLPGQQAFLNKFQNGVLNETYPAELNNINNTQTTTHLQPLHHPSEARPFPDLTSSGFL
Sequence of Estrogen receptor (Homo sapiens) (P03372 whole entry, looked up): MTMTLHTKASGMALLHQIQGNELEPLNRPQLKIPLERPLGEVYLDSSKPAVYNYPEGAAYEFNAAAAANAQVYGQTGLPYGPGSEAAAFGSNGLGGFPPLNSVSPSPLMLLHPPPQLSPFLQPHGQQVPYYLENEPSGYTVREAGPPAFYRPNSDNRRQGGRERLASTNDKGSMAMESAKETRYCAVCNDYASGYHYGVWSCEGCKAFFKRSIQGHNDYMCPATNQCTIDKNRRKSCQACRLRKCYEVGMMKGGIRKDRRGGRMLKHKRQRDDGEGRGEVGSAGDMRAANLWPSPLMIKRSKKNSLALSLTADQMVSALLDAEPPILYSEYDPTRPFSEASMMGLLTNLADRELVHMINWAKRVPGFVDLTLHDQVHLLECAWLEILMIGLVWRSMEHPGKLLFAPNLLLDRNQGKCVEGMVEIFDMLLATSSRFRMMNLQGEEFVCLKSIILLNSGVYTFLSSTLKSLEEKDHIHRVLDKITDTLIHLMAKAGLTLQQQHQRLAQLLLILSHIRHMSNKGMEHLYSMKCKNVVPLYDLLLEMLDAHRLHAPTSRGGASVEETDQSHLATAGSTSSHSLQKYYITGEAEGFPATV

COC(=O)CCCCCCCC(=O)OC
inactive: Potency [1] | Potency [2] | outcome [3] | outcome [4] | outcome [5] | outcome [6] | Potency [7] | Potency [8] | outcome [9] | Potency [10] | Potency [11] | Potency [12] | Potency [13] | outcome [14] | Potency [15] | outcome [16] | outcome [17] | outcome [18]

O=S(O)(O)=S
inactive: activity change, negative = cytotoxic [1] 0% [at 8.44 µM] | activity, negative = inhibition [2] -1.88% [at 8.44 µM] | activation [3] -0.901% [at 8.08 µM] | activity, negative = inhibition [4] 6.18% [at 6.71 µM] | activity, negative = cytotoxicity [5] -12.1% [at 6.72 µM] | activation [6] -2.02% [at 6.71 µM] | activation [7] 6.37% [at 8.47 µM] | activity change, negative = inhibition [8] -6.18% [at 8.47 µM] | activity change, negative = cytotoxicity [9] -1.7% [at 8.47 µM] | activity, negative = inhibition [10] 5.06% [at 8.47 µM] | activity change, negative = cytotoxicity [11] 0.159% [at 8.47 µM] | activation [12] -4.49% [at 8.47 µM] | viability change, negative = cytotoxic [13] -5.98% [at 8.47 µM] | activation [14] 0.645% [at 7.08 µM] | ratio activity, negative = inhibition [15] 10.9% [at 5.95 µM] | activity change, negative = cytotoxicity [16] -0.949% [at 5.95 µM] | activation [19] -7.19% [at 8.36 µM] | viability change, negative = cytotoxic [17] 2.86% [at 8.36 µM] | activity change, negative = cytotoxicity [18] 5.21% [at 5.95 µM]

Cc1nc2n(c(=O)c1CCN1CCC(c3noc4cc(F)ccc34)CC1)CCC[C@H]2O
inactive: Potency [1] | Potency [2] | outcome [3] | outcome [4] | outcome [5] | outcome [6] | Potency [7] | Potency [8] | outcome [9] | Potency [10] | Potency [11] | Potency [12] | Potency [13] | outcome [14] | Potency [15] | outcome [16] | outcome [18]

CCCCCCCCCC(C)=O
inactive: Potency [1] | Potency [2] | outcome [3] | outcome [4] | outcome [5] | outcome [6] | Potency [7] | Potency [8] | outcome [9] | Potency [10] | Potency [11] | Potency [12] | Potency [13] | outcome [14] | Potency [15] | outcome [16] | Potency [19] | outcome [17] | outcome [18] | outcome [20]

O=C(OCC(COC(=O)c1cccnc1)(COC(=O)c1cccnc1)COC(=O)c1cccnc1)c1cccnc1
inactive: Potency [1] | Potency [2] | outcome [3] | outcome [4] | outcome [5] | outcome [6] | Potency [7] | Potency [8] | outcome [9] | Potency [10] | Potency [11] | Potency [12] | Potency [13] | outcome [14] | Potency [15] | outcome [16] | Potency [19] | outcome [18] | outcome [20]

CCNC(=O)C1CC(C)CCC1C(C)C (stereo not drawn)
inactive: Potency [1] | Potency [2] | outcome [3] | outcome [4] | outcome [5] | outcome [6] | Potency [7] | Potency [8] | outcome [9] | Potency [10] | Potency [11] | Potency [12] | Potency [13] | outcome [14] | Potency [15] | outcome [16] | outcome [17] | outcome [18] | outcome [20]

O=C1c2ccccc2C(=O)C1c1ccccc1
inactive: Potency [1] | Potency [2] | outcome [3] | outcome [4] | outcome [5] | outcome [6] | Potency [7] | Potency [8] | outcome [9] | Potency [10] | Potency [11] | Potency [12] | Potency [13] | outcome [14] | Potency [15] | outcome [17] | outcome [18]

CC(CC=O)CCCC(C)(C)O (stereo not drawn)
inactive: Potency [1] | Potency [2] | outcome [3] | outcome [4] | outcome [5] | outcome [6] | Potency [7] | Potency [8] | outcome [9] | Potency [10] | Potency [11] | Potency [12] | Potency [13] | outcome [14] | Potency [15] | outcome [16] | Potency [19] | outcome [17] | outcome [18]

CC(=O)NCc1c(I)c(NC(C)=O)c(I)c(C(=O)O)c1I
inactive: Potency [1] | Potency [2] | outcome [3] | outcome [4] | outcome [5] | outcome [6] | Potency [8] | outcome [9] | Potency [10] | Potency [11] | Potency [12] | Potency [13] | outcome [14] | outcome [16] | Potency [19] | outcome [17] | outcome [18] | outcome [20]
active: Potency [7] 13.3 µM

CN(C)c1ccc(C=O)cc1
active: Potency [7] 54.5 µM
inactive: Potency [1] | Potency [2] | outcome [3] | outcome [4] | outcome [5] | outcome [6] | Potency [8] | outcome [9] | Potency [10] | Potency [11] | Potency [12] | Potency [13] | outcome [14] | Potency [15] | outcome [16] | outcome [17] | outcome [18] | outcome [20]

CN(C)CCOCCO
inactive: Potency [1] | Potency [2] | outcome [3] | outcome [4] | outcome [5] | outcome [6] | Potency [7] | Potency [8] | outcome [9] | Potency [10] | Potency [11] | Potency [12] | Potency [13] | outcome [14] | Potency [15] | outcome [16] | Potency [19] | outcome [17] | outcome [18] | outcome [20]

COP(=O)(OC)OC(c1ccc(Cl)cc1)P(=O)(OC)OC (stereo not drawn)
inactive: Potency [1] | Potency [2] | outcome [3] | outcome [4] | outcome [5] | outcome [6] | Potency [7] | Potency [8] | outcome [9] | Potency [10] | Potency [11] | Potency [12] | Potency [13] | outcome [14] | Potency [15] | outcome [16] | Potency [19] | outcome [17] | outcome [18]

COCCOCCOCCOCCO
inactive: Potency [1] | Potency [2] | outcome [3] | outcome [4] | outcome [5] | outcome [6] | Potency [7] | Potency [8] | outcome [9] | Potency [10] | Potency [11] | Potency [12] | Potency [13] | outcome [14] | outcome [16] | Potency [19] | outcome [17] | outcome [18] | outcome [20]

O=C(O)CCSSCCC(=O)O
inactive: Potency [1] | Potency [2] | outcome [3] | outcome [4] | outcome [5] | outcome [6] | Potency [7] | Potency [8] | outcome [9] | Potency [10] | Potency [11] | Potency [12] | Potency [13] | outcome [14] | Potency [15] | outcome [16] | Potency [19] | outcome [17] | outcome [18] | outcome [20]

CC(C)C(=O)OCCc1ccccc1
inactive: Potency [1] | Potency [2] | outcome [3] | outcome [4] | outcome [5] | outcome [6] | Potency [7] | Potency [8] | outcome [9] | Potency [10] | Potency [11] | Potency [12] | Potency [13] | outcome [14] | Potency [15] | outcome [16] | outcome [17] | outcome [18] | outcome [20]
